# From PubChem BioAssay
# In the library only some 18% were active in any assay of this set; here they are far more common.
# VDR inhibitor – blocks the human vitamin D receptor | P11473 | VDR-SRC2-3 peptide fluorescence polarization, 2 h | Potency, µM, for inactives: max response, negative = inhibition, hits mostly inhibitors | actives 0.93% (n = 400,000) | AID 504847
#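 FP read-out; VDR + SRC2-3 coactivator peptide; 23 nl compound by pintool; 2 h RT incubation; reagents held at 4 deg C, protected from light.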
# PLK1 PBD inh – blocks phosphopeptide binding to human PLK1 polo-box domain. P53350. Plk1 PBD binding of FITC phosphopeptide, fluorescence polarization. Potency, µM, inactives show max response, negative = inhibition, usual class: inhibitors. actives 2.8% (n = 360,000); note: series mostly up to about 57 µM; nearly all actives have a fitted effect of over 65% in size
# TDP1 cell CPT – growth inhibition of DT40 Tdp1-/-;hTDP1 cells with camptothecin (screen for TDP1 inhibitors) | AID 686979 | actives 12% (n = 420,000) | chicken DT40 Tdp1-/-;hTDP1 cells + 20 nM CPT, ATP luminescence, 48 h | Potency, µM (doses to about 46.2 µM), for the others: at the highest dose activity change, negative = growth inhibition, usual class: inhibitors; note: nearly all actives have a fitted effect of over 55% in size
#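 Chicken DT40 Tdp1-/- cells complemented with human TDP1, 400 cells/well, exposed to compounds plus 20 nM camptothecin for at least 48 h at 37 C; viability read as ATP content by CellTiter-Glo luminescence.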
# GCN5L2 inh – GCN5L2 (KAT2A) acetyltransferase inhibition. Q92830. GCN5L2 HAT assay, ThioGlo1 CoA-SH fluorescence. Potency, µM (doses to about 58.9 µM), inactives show top-dose activity change, negative = inhibition, most hits filed as inhibitors. actives 0.21% (n = 390,000)
# Target sequence (Q92830 whole entry, looked up): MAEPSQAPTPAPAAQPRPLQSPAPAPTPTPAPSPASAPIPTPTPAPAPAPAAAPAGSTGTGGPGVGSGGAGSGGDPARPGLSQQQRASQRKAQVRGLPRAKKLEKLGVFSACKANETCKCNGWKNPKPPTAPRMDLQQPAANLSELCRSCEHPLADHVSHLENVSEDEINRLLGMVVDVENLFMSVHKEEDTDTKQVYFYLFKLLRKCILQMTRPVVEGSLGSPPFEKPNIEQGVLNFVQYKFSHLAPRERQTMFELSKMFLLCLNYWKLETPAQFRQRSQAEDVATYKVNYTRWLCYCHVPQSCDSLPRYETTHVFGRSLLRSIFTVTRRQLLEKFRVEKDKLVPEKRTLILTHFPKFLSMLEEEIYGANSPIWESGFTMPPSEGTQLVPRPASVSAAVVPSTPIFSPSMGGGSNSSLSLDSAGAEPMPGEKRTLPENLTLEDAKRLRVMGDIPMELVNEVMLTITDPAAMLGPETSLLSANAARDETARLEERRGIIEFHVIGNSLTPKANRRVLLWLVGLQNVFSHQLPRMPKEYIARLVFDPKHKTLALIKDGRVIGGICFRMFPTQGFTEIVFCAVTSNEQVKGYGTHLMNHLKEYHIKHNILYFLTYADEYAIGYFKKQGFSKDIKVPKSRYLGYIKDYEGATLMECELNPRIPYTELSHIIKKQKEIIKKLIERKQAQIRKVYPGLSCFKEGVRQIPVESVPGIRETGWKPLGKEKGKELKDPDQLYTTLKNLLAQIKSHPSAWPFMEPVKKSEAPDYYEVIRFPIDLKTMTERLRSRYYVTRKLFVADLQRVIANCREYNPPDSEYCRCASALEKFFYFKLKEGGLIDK
#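 GCN5L2 (20nM final) in 50mM HEPES, 0.1mM EDTA pH 7.5, 0.01% Tween-20 was preincubated 15 min at room temperature with compound, then given ThioGlo1 (50uM), H3(1-25) peptide (75uM) and acetyl-CoA (70uM); CoA-thiol fluorescence (Ex340/Em540) was read at 0 and 20 min.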
# TDP1 cell noCPT – qHTS for Inhibitors of human tyrosyl-DNA phosphodiesterase 1 (TDP1): qHTS in cells in absence of CPT. DT40 Tdp1-/- hTDP1 cells, no CPT, ATP luminescence, 48 h. Potency, µM (series often up to 46.2 µM), without a hit: at the highest dose activity change, negative = growth inhibition, hits mostly inhibitors. actives 15% (n = 420,000); note: nearly all actives have a fitted effect of over 55% in size
#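 DT40 Tdp1-/-;hTDP1 cells, no CPT (DMSO vehicle only), 400 cells/well; compounds pin-transferred; ≥48 hr, 37 °C; CellTiter-Glo 30 min RT dark, luminescence read.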
# TDP1 block – TDP1 (human) enzyme inhibition | Q9NUW8 | recombinant TDP1, AlphaScreen DNA substrate cleavage | Potency, µM (titrated, usually from 130 µM), for inactives: top-dose activity change, negative = inhibition, hits mostly inhibitors | actives 0.28% (n = 350,000); note: nearly all actives have a fitted effect of over 40% in size
#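 Enzyme-compound mixtures sat 15 min at room temperature, followed by a 5 min reaction with 15 nM final substrate and 10 min with AlphaScreen beads. Recombinant human Tdp1 was used at 1 nM final.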
# * hit, by the source's call; ? = inconclusive; . = no result shown; [ ] = remark or other dose. Calls come from the whole dose curve; as a rule, active = well fitted curve in the direction sought with a large enough effect; inconclusive = small, poorly fitted or top-dose-only effect, or another doubt; inactive = no such curve, though single readings can be large; an effect the other way counts as inactive or inconclusive. % is set by controls: 0 for no effect and ±100 for the full control effect; potency is the fitted concentration of half-maximal effect.
SMILES,VDR inhibitor,PLK1 PBD inh,TDP1 cell CPT,GCN5L2 inh,TDP1 cell noCPT,TDP1 block
O=C(N/N=C/c1ccc2c(c1)OCO2)c1cc(-c2ccccc2Cl)nc2ccccc12,-1%,-6%,2%,-11%,-7%,7%
CC1CC(C)CN(CC(=O)Nc2cc(S(=O)(=O)N3CCOCC3)ccc2N2CCCC2)C1 (stereo not given),-12%,-5%,?,0%,?,2%
COC(=O)[C@@]1(Cc2ccccc2)[C@H]2c3cc(C(=O)N4CCCC4)n(Cc4ccc(OC)c(OC)c4)c3C[C@H]2CN1C(=O)c1ccccc1,.,.,.,.,.,14%
O=C(CSCc1ccccc1Br)N/N=C/c1ccc(OCC(=O)N2CCCCC2)cc1,1%,3%,-7%,1%,2.9µM*,3%
COc1ccc(Br)cc1CNC(=O)CN1C(=O)CSc2ccc(S(=O)(=O)N3CCOCC3)cc21,3%,.,?,5%,?,5%
CCn1nc(C)c(/C=N/NC(=S)Nc2ccc(Cl)cc2Cl)c1C,-14%,0%,8.2µM*,-8%,6.5µM*,5%
CNC(=O)C1CCC(Cn2c(=O)c3sccc3n(Cc3ccc(F)cc3)c2=O)CC1 (stereo not given),-4%,.,8.2µM*,-8%,8.2µM*,6%
CC12CCC(C(=O)NC3CCCCC3)([C@H](Br)C1=O)C2(C)C (stereo not given in full),-18%,-1%,7%,1%,8%,.
COc1cccc(CNS(=O)(=O)c2ccccc2Br)c1OC,?,19µM*,?,.,?,.
CC(=O)c1nnn(-c2nc(C#N)nc(N3CCOCC3)n2)c1C,4%,.,-1%,.,?,2%
Cc1cccc(C)c1NS(=O)(=O)c1ccc2c(c1)NC(=O)CO2,3%,-2%,-4%,0%,-2%,1%
Cc1ccc2c(c1)N(C(=O)N1CCC(C(=O)NCCc3ccccc3)CC1)CC(C)O2 (stereo not given),9%,.,?,-4%,?,6%
N#C/C(=C\c1ccc(Br)cc1)c1nc(-c2cc3cc(Br)ccc3oc2=O)cs1,-22%,.,6%,-1%,-2%,1%[12.3 µM]
O=C1NC(=O)C2(COC(c3ccncc3)OC2)S1 (stereo not given),-1%,-7%,-3%,-5%,-2%,1%
COCc1c(C(=O)Nc2ccc(Cl)cc2F)oc2ccccc12,5%,-8%,-10%,-4%,-26%,2%
CCOC(=O)CNC(=O)N1CCN(S(=O)(=O)c2ccc3c(ccn3C)c2)CC1,-1%,.,.,-5%,.,8%
CCOC(=O)c1cc(-c2ccc(OC)cc2)n(CCC(=O)Nc2ccccc2OC)c1C,1%,.,15µM*,-15%,21µM*,12%
COc1cc2c(cc1OC)C1(O)C(=O)c3ccc(O)c(C(=O)O)c3OC1CO2 (stereo not given),7%,.,?,-11%,-9%,12%[56.1 µM]
CC(C)(C)c1ccc(C(=O)NC(=S)NCC2CCCO2)cc1 (stereo not given),-7%,1%,12%,1%,4%,5%
CC(=O)c1cc2c(cc1F)C(C)(C)CCC2(C)C,-16%,6%,?,.,-11%,.
CCOc1ccc2oc(C(=O)NCC(c3ccco3)N(C)C)c(C)c2c1 (stereo not given),7%,-2%,16µM*,-6%,23µM*,3%
C=CCNS(=O)(=O)c1cc(S(=O)(=O)NCC=C)c(OC)cc1OC,9%,?,32%,-4%,-2%,-9%
Cc1ccc(N2CCN(C(=O)N3CCCC3)CC2)cc1C,16%,-6%,21µM*,-6%[0.501 µM],8%,7%
O=C(Nc1cccc(Cl)c1Cl)c1cc2nc(-c3ccc4c(c3)OCO4)cc(C(F)(F)F)n2n1,4%,.,4%,-3%,6%,6%
CC(C)N1C(=O)/C(=C\c2nc3ccccc3c(=O)n2-c2ccccc2)c2ccccc21,71µM*,-7%,23µM*,-9%,16µM*,11%
SMILES,VDR inhibitor,PLK1 PBD inh,TDP1 cell CPT,GCN5L2 inh,TDP1 cell noCPT,TDP1 block
CCCCOc1ccc(C(=O)N2CCN(CCc3ccncc3)CC2)cc1,-8%,.,?,-6%,?,1%
O=C(O)c1ccc(-n2ncc3c2/C(=C\c2cccc([N+](=O)[O-])c2)CC3)cc1,-7%,?,?,.,?,.
COc1ccccc1NC(=O)Nc1nc(C(N)Cc2ccccc2)cs1 (stereo not given),.,-2%,23µM*,.,18µM*,.
c1ccc(Cn2nnnc2C(c2cccs2)N2CCc3ccccc3C2)cc1 (stereo not given),44%,-9%,?,-5%,29µM*,1%
Cc1ccc(C)c(Cn2c3ccccc3c3cnn(CC(=O)NCCN4CCOCC4)c(=O)c32)c1,-8%,8%,16µM*,0%,18µM*,6%
COc1ccc2cc3cc(C(=O)N4CCN(c5ccccc5F)CC4)oc3nc2c1,-22%,.,?,1%,?,0%
CCOC(=O)N1CCN(c2ccc(S(=O)(=O)N3CCC(C)CC3)cc2[N+](=O)[O-])CC1,6%,-4%,21µM*,-5%,13µM*,2%[56.1 µM]
CCN(CC)c1ccc2cc(S(=O)(=O)c3ccc(Cl)cc3)c(=O)oc2c1,9%,19µM*,?,-15%,?,.
COc1cc(OC)cc(C(=O)N[C@H](C(=O)NCc2ccc(F)cc2)C(C)C)c1,1%,-3%,-5%,-5%,?,.
COc1ccc(C(=O)/C=C/Nc2cc(C)on2)c(OC)c1,-9%,0%,?,-8%,-15%,0%
CN(C)N=Nc1ccc(/C=C2\C=Cc3ccccc32)cc1,.,.,14µM*,.,?,.
CCCN(C(=O)c1cnccn1)c1c(N)n(Cc2ccccc2)c(=O)[nH]c1=O,-6%,0%,1%,-5%,16%,-4%[56.1 µM]
COc1ccc(C(=O)N2CCN(c3nc4cc(C)cc(C)c4cc3C#N)CC2)cc1,.,-11%,?,.,18µM*,.
COc1ccccc1N1CCN(C(=O)C2c3ccccc3Oc3ccccc32)CC1,13%,-3%,2.9µM*,-15%,2.9µM*,6%
